PubChem BioAssay AID2751 (The Scripps Research Institute Molecular Screening Center, 2010)
Where “and” joins values, the source holds several entries; their conditions need not be identical. Equal entries are not always repeated. The whole screen tested about 320,000 compounds, of which about 2,200 (0.69%) were called active. Cut-off read from the data, not from the text of the source: active = inhibition above about 43%; inactive = the rest. Many of the other results were omitted from the sample, so actives are more common in it than they were. Some compounds were tested as several samples or in several runs, with calls that do not always agree.

Target: Prolyl endopeptidase-like (Homo sapiens) (UniProt Q4J6C6)
Sequence (Q4J6C6 whole entry, looked up): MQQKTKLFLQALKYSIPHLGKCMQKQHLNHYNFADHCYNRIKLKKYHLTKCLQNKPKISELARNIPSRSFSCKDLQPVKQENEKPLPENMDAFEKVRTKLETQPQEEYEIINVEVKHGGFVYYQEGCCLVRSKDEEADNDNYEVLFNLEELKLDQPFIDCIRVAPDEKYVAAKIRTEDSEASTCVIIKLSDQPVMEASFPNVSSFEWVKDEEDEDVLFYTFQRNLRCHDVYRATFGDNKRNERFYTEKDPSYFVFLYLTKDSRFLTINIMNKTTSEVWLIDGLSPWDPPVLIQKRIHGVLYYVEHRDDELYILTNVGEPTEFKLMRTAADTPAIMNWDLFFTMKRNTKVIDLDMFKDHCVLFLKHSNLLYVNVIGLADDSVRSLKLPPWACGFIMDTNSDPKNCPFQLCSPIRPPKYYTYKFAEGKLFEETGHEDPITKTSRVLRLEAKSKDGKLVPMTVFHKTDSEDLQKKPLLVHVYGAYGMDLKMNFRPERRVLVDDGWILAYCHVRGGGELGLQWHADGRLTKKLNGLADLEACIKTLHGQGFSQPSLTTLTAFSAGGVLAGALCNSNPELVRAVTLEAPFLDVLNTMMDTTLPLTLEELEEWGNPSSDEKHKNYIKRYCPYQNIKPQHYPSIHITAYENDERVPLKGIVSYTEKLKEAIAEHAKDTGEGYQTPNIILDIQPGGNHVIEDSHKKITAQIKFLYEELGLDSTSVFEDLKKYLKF
Test: PREPL enzyme inhibitors, primary screen, biochemical, fluorescence polarization (AID 2751);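 note: 0% = enzyme with DMSO and 100% = wells lacking enzyme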
Conditions: recombinant PREPL, fluorescence polarization activity-based probe; at 5.96 µM; stronger effect = higher value

inhibition, active:
COc1cc2c(cc1O)[C@H](Cc1ccc(Oc3cc(C[C@@H]4NCCc5cc(OC)c(O)cc54)ccc3O)cc1)NCC2 46.2%
O=C(OCC1O[C@@H](OC(=O)c2cc(O)c(O)c(O)c2)[C@@H](OC(=O)c2cc(O)c(O)c(O)c2)[C@@H](OC(=O)c2cc(O)c(O)c(O)c2)[C@@H]1OC(=O)c1cc(O)c(O)c(O)c1)c1cc(O)c(O)c(O)c1 (some centres undefined) 87.5%
CC(C)n1cnc2c(NCc3ccccc3)cc(OCC3CCN(C)CC3)cc21 83.8%
C[N+](C)(CCCCCC[N+](C)(C)CCCN1C(=O)c2cccc3cccc(c23)C1=O)CCCN1C(=O)c2cccc3cccc(c23)C1=O 47.7%
CCN1/C(=C\c2ccc3ccccc3[n+]2CC)Sc2cc(C)ccc21 52.8%
CN(C)c1ccc(C(CNC(=O)c2ccc(F)cc2)c2c[nH]c3ccccc23)cc1 (centres undefined) 55.9%
CC[N+](C)(CC)CCC[n+]1c(-c2ccccc2)c2cc(N)ccc2c2ccc(N)cc21 65.2%
CC(C)n1cnc2c(NCc3ccccc3)cc(N[C@@H](CO)Cc3ccccc3)cc21 62%
CCN1C(=O)/C(=C\N2CCN(c3ccccc3)CC2)SC1=S 49.4%
Nc1ccc(Nc2ccccc2)cc1 94.7%
Cc1ccc(OCC(=O)Nc2ccc(N3CCN(C(=O)c4ccco4)CC3)cc2)c(C)c1 55%
CNCC[C@H](Oc1ccc(C(F)(F)F)cc1)c1ccccc1 59%
Nc1c(C(=O)c2cccs2)sc2nsc(SCCN3CCCCC3)c12 48.1%
Cn1c(CCN2CCCCCC2)nc2cc(NC(=O)Nc3ccccc3)ccc21 53%
CCC(CO)Oc1cc(NCc2ccccc2)c2ncn(C3CCCC3)c2c1 (centres undefined) 43.8%

inhibition, inactive:
C[C@H](NC(=O)c1ccccc1)C(=O)OCC(=O)c1c[nH]c2ccccc12 -2.69%
COCCNC(=O)Nc1ccc2nc(-c3ccco3)c(-c3ccco3)nc2c1 39.5%
O=C(NCc1cccnc1)c1ccc(CS(=O)(=O)c2ccc(Br)cc2)o1 -17%
O=C(OCC1OC(Oc2ccc(O)cc2)C(O)C(O)C1O)c1ccccc1 (centres undefined) 9.62%
CN(NS(=O)(=O)c1cccs1)c1ncc(C(F)(F)F)cc1Cl -0.65%
C#CCOCCOCCOCCNc1nc(N2CCN(C(=O)CCCCCCCCCCNC(=O)[C@H](CCCCN)n3cc(C)nn3)CC2)nc(N2CCN(C(=O)CCCCCCCCCCNC(=O)[C@H](CO)n3cc(CCCSC)nn3)CC2)n1 35.2%
O=S(=O)(NCC1CC1)c1ccc(F)c(Cl)c1 -5.91%
COc1ccccc1-c1n[nH]c2c1[C@H](C)CC[C@H]2C(C)C -22.4%
CCCC(CCC(=O)OC)(C(=O)OCC)c1csc(N)n1 (centres undefined) 2.3%
CCC(=O)N1c2ccc(S(=O)(=O)NCc3ccco3)cc2CC1C (centres undefined) -3.18%
O=C(CCCCCN1C(=O)c2cccc3cccc(c23)C1=O)NCc1ccco1 5.95%
CN(C)c1nccc(NCc2ccccc2)c1C#N 3.08%
Cc1ncn(C23CC4CC(CC(O)(C4)C2)C3)n1 3.85%
Nc1ccc(C(=O)Nc2ccccc2N)cc1 -1.77%
Cc1ccc(/C=N/NC(=O)c2cc3ccccc3cc2O)o1 13.4%
Cc1snc(SCc2c(F)cccc2Cl)c1C#N 10%
Nc1ccc(-c2nnc(-c3ccccc3)o2)cc1 2.86%
c1ccc2c(NCC3CCCO3)nc(-c3ccncc3)nc2c1 (centres undefined) 5.66%
CC(C)n1c(CN2CCN(Cc3ccccc3)CC2)nc2ccccc21 -13.9%
CCOC(=O)c1cnc(Nc2nc3ccccc3o2)nc1CSC(=S)N1CCCCC1 -5.51%
CC1=CC(C)(C)NC(=S)N1c1ccccc1 0.44%
Cc1ccc(S(=O)(=O)N2CCN=C2SCc2c(F)cccc2Cl)cc1 11.2%
O=C(NC1CCCC1)C(=O)c1c[nH]c2ccccc12 9.2%
CN1C(=O)c2cccc3c(N)ccc(c23)C1=O 14.4%
CC(C)(C)C(=O)N1CCC[C@@]1(CO)C(=O)O 6.21%
O=C(CNC(=O)c1ccc(F)cc1)c1ccccc1 -2.4%
O=C(CN1CCOCC1)Nc1c2c(nc3c1CCC3)CCC2 -8.04%
O=C(NCc1ccccc1Cl)C1CCC(CNc2c(N3CCCCC3)c(=O)c2=O)CC1 (centres undefined) 0.19%
CCOc1ccccc1C1CC(c2ccc(Cl)cc2)Nc2nc(N)nn21 (centres undefined) 24.3%
CCCCN1C(N)=NC[C@@H]1Cc1ccccc1 17.4%
Cc1cc(-c2nnc(SCC(=O)Nc3ccc(F)cc3)n2N)n[nH]1 -0.73%
CCN(CC)CCn1c2c(c(SCC(=O)Nc3ccc(C(C)C)cc3)nc1=O)CCC2 23.1%
Cn1c(CCN2CCCC2)nc2cc(NS(=O)(=O)c3ccccc3)ccc21 -19%
Cc1ccc(CN(CC(=O)NCC2CCCO2)S(=O)(=O)c2ccc(C)cc2)cc1 (centres undefined) -1.14%
O=C(OCc1nc2ccccc2[nH]1)C1CCCCC1 10.5%
CCCC[C@@H]1CN=C(N)N1CCc1cccc(F)c1 -6.23%
O=C1CSc2ccc(C(=O)NCc3ccccn3)cc2N1 4.19%
CC(C)Cc1nc(N2CCOCC2)c(C#N)c2c1CCC2 2.59%
OC(COc1ccc(F)cc1Cl)CN1CCc2ccccc2C1 (centres undefined) 3.81%
CCN(C(=O)COC(=O)C1CCN(S(=O)(=O)c2ccc(C)c(C)c2)CC1)C1CCS(=O)(=O)C1 (centres undefined) 16.8%
C=C1C2C[C@H](O)C(C)(C)[C@@]2(O)[C@H](O)C[C@]23C[C@@](C)(O)[C@H](CC[C@H]12)[C@H]3O (some centres undefined) -4.1%
CC(=O)Nc1ccc(S(=O)(=O)Nc2ccc(N3CCOCC3)c(F)c2)cc1 13.1%
Cc1cc(=O)n(C)c(=O)n1CCCNc1ccccc1 2.85%
CC(OC(=O)c1ccc(S(=O)(=O)N2CCOCC2)cc1)c1ccccc1 (centres undefined) -0.7%
Cc1ccc(Cl)c(OCC(=O)N(C)CC(=O)Nc2ccc(N3CCOCC3)cc2)c1 -6.09%
O=C1c2ccccc2C(=O)c2c1cccc2N1CCN(CCO)CC1 10%
COc1ccc(CSc2nnnn2-c2ccc(O)cc2)cc1F -18.7%
COc1c(O)ccc2c1CN1CCc3cc4c(cc3C1C2)OCO4 (centres undefined) 16.4%
COC(=O)C1=CN(c2ccc(F)c(F)c2)C=C(C(=O)OC)C1c1ccc([N+](=O)[O-])cc1 -1.25%
O=c1oc(-c2ccccc2NS(=O)(=O)c2ccc(Cl)cc2)nc2ccccc12 6.42%
CC1(C)CC[C@@]2(C(=O)O)C(C1)C1=CCC3[C@@]4(C)CC[C@H](O)C(C)(C)C4CC[C@@]3(C)[C@]1(C)C[C@H]2O (some centres undefined) 21.2%
O=C(c1cncc(Br)c1)N1CCN(c2ccc([N+](=O)[O-])cc2)CC1 17.6%
CCC(=O)Nc1cc(C(F)(F)F)ccc1N1CCCC1 8.09%
O=C(C1CCCN1S(=O)(=O)c1ccc(Br)cc1)N1CCOCC1 (centres undefined) 12.8%
CCCc1cc(=S)n2c([nH]c3ccccc32)c1C#N 16%
C=Cn1cc[n+](CC(=O)c2ccc(OC)c(OC)c2)c1 19.9%
CCc1ccc(/C=C2\SC(N3CCOCC3)=NC2=O)cc1 19.1%
O=S(=O)(c1ccccc1)N1CN(Cc2ccc(F)cc2)c2nc3ccccc3nc21 -7.37%
CCN1C(=O)c2cccc3c(S(=O)(=O)Nc4ccccc4O)ccc1c23 4.31%
CC(C)c1ccc(S(=O)(=O)N2CCN(C(C)C(=O)NC3CCCC3)CC2)cc1 (centres undefined) 5.61%
O=C(c1cc2cc(F)ccc2[nH]1)N1CCN(c2ccc(F)cc2)CC1 18.5%
CC(C)C[C@H](CO)Nc1nc(N(C)c2cccc(Cl)c2)c2ncn(C(C)C)c2n1 12.1%
CN(C(=O)CC1C(=O)NCCN1Cc1ccc2ccccc2c1)C1CCOCC1 (centres undefined) 15.8%
N#C/C(=C/c1ccc(N2CCOCC2)o1)C(=O)N1CCOCC1 7.19%
Cc1ccc(C(=O)NNC(=O)CSc2nnc3ccccn23)cc1 -1.75%
COc1ccc(CCNC(=O)CN(c2ccccc2)S(C)(=O)=O)cc1 11.1%
O=C1c2ccccc2C(=O)c2c1cccc2N1CCN(Cc2ccccc2)CC1 34.3%
Cc1cccc2nc(CNc3ccc(F)cc3)cn12 -2.47%
O=C(CCN1C(=O)COc2ccccc21)NCCCN1CCN(c2ccc(F)cc2)CC1 35.5%
CC1CCC2(CC1)NC(=O)N(CC(=O)c1ccc3c(c1)OCO3)C2=O (centres undefined) 11.2%
O=C(COC(=O)c1ccc(Cl)nc1)NCc1ccc2c(c1)OCO2 8.45%
O=C(CSc1ncnc2sccc12)N1CCN(C(=O)c2cccs2)CC1 6.26%
NC[C@H](Cc1ccccc1)NCCc1cc(C(F)(F)F)cc(C(F)(F)F)c1 -11.6%

inhibition, 16.7% (inactive) and 45.8% (active):
COC(=O)[C@H]1[C@H]2C[C@H]3c4[nH]c5ccccc5c4CCN3C[C@@H]2CC[C@@H]1O
